Source: PubChem BioAssay (National Center for Advancing Translational Sciences (NCATS))
In the library only some 18% were active in any assay of this set; here they are far more common.
TGFb SMAD3 inh: TGF-b pathway inhibition; Potency, µM (series often up to 46.1 µM), most hits filed as inhibitors; HepG2 CAGA-GFP TGF-b/SMAD3 reporter, GFP fluorescence, 18 h; TGF-beta stimulated, 500 pg/mL final; 410,000 compounds, 1.2% hits; AID 588855; note: nearly all actives have a fitted effect of over 65% in size
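HEPG2 CAGA-GFP cells (1000/well, DMEM with 1% FBS) were pre-incubated 2 h at 37 degrees C, given compound by pin tool, then stimulated with TGF-beta at 500 pg/mL final for 18 h before per-cell GFP fluorescence imaging.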
DT40 TDP1 CPT: DT40-hTDP1 cell growth loss with CPT; chicken DT40 Tdp1-/-;hTDP1 cells + 20 nM CPT, ATP luminescence, 48 h; Potency, µM (titrated, usually from 46.2 µM), usual class: inhibitors; 420,000 compounds, 12% hits; AID 686979; note: nearly all actives have a fitted effect of over 55% in size
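Chicken DT40 Tdp1-/- cells stably complemented with human TDP1 were seeded at 400 cells/well in medium containing 20 nM camptothecin, exposed to pin-transferred compounds, and grown at 37 °C for at least 48 hr. Viability was read as ATP luminescence.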
DT40 TDP1 no CPT: qHTS for Inhibitors of human tyrosyl-DNA phosphodiesterase 1 (TDP1): qHTS in cells in absence of CPT; DT40 Tdp1-/- hTDP1 cells, no CPT, ATP luminescence, 48 h; Potency, µM (highest dose often 46.2 µM), hits mostly inhibitors; 420,000 compounds, 15% hits; AID 686978, 2013; note: nearly all actives have a fitted effect of over 55% in size
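Readout: luminescence from CellTiter-Glo after 30 min in the dark at RT. Cells: DT40 Tdp1-/- with stable hTDP1, 400/well. Exposure: compounds alone, ≥48 hr, 37 °C.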
HepG2 tox: kills HepG2 cells in TGF-b inhibitor counter-screen | 410,000 compounds, 0.76% hits | HepG2 CAGA-GFP viability, ATP luminescence, 18 h | Potency, µM (titrated, usually from 46.1 µM), usual class: cytotoxic
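HepG2 CAGA-GFP cells (1000/well, DMEM with 1% FBS) received compound, then TGF-beta at 500 pg/mL final, and were incubated 18 hours at 37 degrees C. Viability was read by CellTiter-Glo luminescence. Media-only wells were set as complete cell-killing and DMSO as no toxicity.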
IL1B secr inh: inhibitors of inflammasome signaling (IL-1 beta secretion); THP-1 LPS/ATP IL-1B secretion, AlphaLISA, 16 h; stronger effect = lower value; activity change, % at 57.5 µM; 360,000 compounds, 4.7% hits; in the data active = activity change below about -50%; inconclusive = mostly about -30% to -49%
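Secreted IL-1B measured by AlphaLISA bead assay after 16 h compound exposure of THP-1 cells; compounds (final up to 57.5 uM) added 1 h before LPS (250 ng/mL) and ATP (1.25 mM) stimulation; lower signal means less secretion.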
TDP1 block: inhibitors of human tyrosyl-DNA phosphodiesterase TDP1 | 350,000 compounds, 0.28% hits | Potency, µM (series often up to 130 µM), hits mostly inhibitors | AID 485290 | recombinant TDP1, AlphaScreen DNA substrate cleavage; note: nearly all actives have a fitted effect of over 40% in size
Target sequence (Q9NUW8 whole entry, looked up): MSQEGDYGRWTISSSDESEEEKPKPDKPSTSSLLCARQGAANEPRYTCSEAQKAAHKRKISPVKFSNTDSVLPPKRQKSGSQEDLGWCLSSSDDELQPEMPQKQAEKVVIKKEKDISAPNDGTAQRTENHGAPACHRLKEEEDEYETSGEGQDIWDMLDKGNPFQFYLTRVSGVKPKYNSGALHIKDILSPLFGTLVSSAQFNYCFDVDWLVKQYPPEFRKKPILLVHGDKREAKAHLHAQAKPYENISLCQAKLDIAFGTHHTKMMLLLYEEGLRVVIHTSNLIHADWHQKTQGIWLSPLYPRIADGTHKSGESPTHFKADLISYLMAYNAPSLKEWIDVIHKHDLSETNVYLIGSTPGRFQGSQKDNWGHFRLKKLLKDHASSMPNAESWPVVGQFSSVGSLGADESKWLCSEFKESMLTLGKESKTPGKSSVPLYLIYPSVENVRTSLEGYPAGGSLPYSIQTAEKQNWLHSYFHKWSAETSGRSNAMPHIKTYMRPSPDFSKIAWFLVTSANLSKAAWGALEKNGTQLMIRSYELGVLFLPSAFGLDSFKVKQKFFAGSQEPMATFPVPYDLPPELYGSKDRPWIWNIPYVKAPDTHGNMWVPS
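Recombinant human Tdp1 (E. coli-expressed, 1 nM final) preincubated with compounds 15 min at room temperature, then 5'-biotin/3'-phosphotyrosine-FITC DNA substrate (15 nM final) added for 5 min. AlphaScreen beads (10 ug/ml final) added 10 min; cleavage lowers signal.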
Large screens that a line does not name were inactive. Unless noted, calls come from the whole dose curve; as a rule, active = well fitted curve in the direction sought with a large enough effect; inconclusive = small, poorly fitted or top-dose-only effect, or another doubt; inactive = no such curve, though single readings can be large; an effect the other way counts as inactive or inconclusive.

COc1ccc(CNC(=O)C2CCCN(S(=O)(=O)c3ccc(F)cc3)C2)cc1 (centres undefined)	DT40 TDP1 CPT inconclusive, DT40 TDP1 no CPT inconclusive
CC1(S(=O)(=O)O)CC(=O)c2ccccc2C1=O (centres undefined)	TGFb SMAD3 inh inconclusive, DT40 TDP1 CPT 7.3µM, DT40 TDP1 no CPT 5.2µM, IL1B secr inh inconclusive (no result: TDP1 block)
O=C(NCCc1ccc(Cl)cc1)c1ccc2c(c1)N(Cc1ccc(F)cc1Cl)C(=O)CS2	DT40 TDP1 CPT inconclusive, DT40 TDP1 no CPT 6.51µM (no result: IL1B secr inh)
C=CCNC(=S)N1CCN(c2ncc(C(F)(F)F)cc2Cl)CC1	DT40 TDP1 CPT inconclusive, DT40 TDP1 no CPT inconclusive, IL1B secr inh -66.7
CCCCCCOc1ccc(/C(C)=N/NC2=NCCN2)cc1[N+](=O)[O-]	TGFb SMAD3 inh inconclusive, DT40 TDP1 CPT inconclusive, DT40 TDP1 no CPT 10µM, HepG2 tox 20µM, IL1B secr inh -92
CCOc1ccc(S(=O)(=O)N2CCN(c3ccccc3F)CC2)c2cccnc12	DT40 TDP1 CPT 20.6µM, DT40 TDP1 no CPT 16.4µM
O=C(NCCc1csc(-c2ccccc2)n1)c1ccco1	DT40 TDP1 CPT 18µM, DT40 TDP1 no CPT inconclusive, IL1B secr inh inconclusive (no result: TDP1 block)
CCN1C(C(=O)c2ccccc2)=C(OC(=O)c2ccccc2OC)c2ccccc2S1(=O)=O	TGFb SMAD3 inh 10µM, DT40 TDP1 CPT 4.6µM, DT40 TDP1 no CPT 3.3µM, HepG2 tox 4.5µM (no result: IL1B secr inh, TDP1 block)
COc1ccc(C(=O)N[C@H](C(=O)Nc2cccc(S(=O)(=O)N3CCOCC3)c2)C(C)C)cc1	DT40 TDP1 no CPT 18µM, IL1B secr inh inconclusive (no result: TDP1 block)
CCOc1ccccc1NC(=O)CSc1cn(CC(=O)N2CCCCCC2)c2ccccc12	TGFb SMAD3 inh inconclusive, DT40 TDP1 CPT inconclusive, DT40 TDP1 no CPT 26µM (no result: IL1B secr inh)
CC(C)(C=O)C1=CC(=O)c2ccccc2C1=O	TGFb SMAD3 inh inconclusive, DT40 TDP1 CPT 0.18µM, DT40 TDP1 no CPT 0.41µM, IL1B secr inh -103
Cn1c(=O)c2c(nc(N3CCCCCC3)n2CC(O)COc2ccccc2)n(C)c1=O (centres undefined)	DT40 TDP1 CPT 23µM, DT40 TDP1 no CPT 18µM
CCCCn1c(CN2CCN(c3ccccc3)CC2)nc2c1c(=O)n(C)c(=O)n2C	DT40 TDP1 CPT 1.5µM, DT40 TDP1 no CPT 2.3µM
O=C(NOC[C@H](O)CO)c1ccc(F)c(F)c1Nc1ccc(I)cc1F	none (no result: TGFb SMAD3 inh, HepG2 tox, IL1B secr inh, TDP1 block)
CC1CCCN(C(=S)Nc2ccc(F)cc2)C1 (centres undefined)	none
CCOC(=O)N1CCN(c2ccc(S(=O)(=O)N3CCOCC3)cn2)CC1	none
Cc1ccc(C(=O)NCc2ccc(Cl)cc2)cc1S(=O)(=O)N1CCCCC1	TGFb SMAD3 inh inconclusive, DT40 TDP1 CPT inconclusive, DT40 TDP1 no CPT inconclusive
O=C(NCc1ccccc1)c1csc(-c2cccnc2)n1	DT40 TDP1 CPT inconclusive, DT40 TDP1 no CPT 5.8µM, IL1B secr inh inconclusive
Cc1cccc(NC(=S)N(CCN2CCOCC2)Cc2cc3cc4c(cc3[nH]c2=O)OCCO4)c1	DT40 TDP1 CPT inconclusive, DT40 TDP1 no CPT 16µM
Cc1cc(C(=O)Nc2cc(C(F)(F)F)ccc2N2CCOCC2)no1	none
